Experiment [1] can be described thus: Cell Viability - BJ (AID 421; calls by dose curve;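 also: potency is read from the fitted curve at half-maximal effect; cells exposed to compound for 40 hours at 37 °C before readout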). The note with it: BJ fibroblast viability, qHTS. In a few lines:
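Cytotoxicity in human BJ foreskin fibroblasts is scored as loss of cellular ATP after a 40-hour exposure, measured by luciferase luminescence. Controls are DMSO and 100 uM tamoxifen.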
In general terms: Quantitative high-throughput screening tests each substance at several concentrations.

Experiment [2] can be described thus: Cell Viability - Jurkat (AID 426;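 active = dose-dependent loss of cell ATP signal giving a full or clear fitted curve, ranked by lower potency value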; also: potency is read from the fitted curve at half-maximal effect). The note with it: qHTS. The method, boiled down:
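Jurkat (clone E6-1, human T-cell leukemia) cells, 5000/well in complete medium, were exposed to compound for 40 hr at 37 °C. Viability was read as intracellular ATP by CellTiter-Glo luminescence; AC50 came from Hill fits of concentration-response data.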

Experiment [3] can be described thus: Cell Viability - Hek293 (AID 427;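 active = compounds whose dose-response curve shows a full or clear partial loss of cell viability, called from curve shape rather than a numeric limit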;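 also: potency is read from the fitted curve at half-maximal effect; cells exposed to compound for 40 hours at 37 °C before reading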). The note with it: qHTS. In a few lines:
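qHTS, human embryonic kidney (adenovirus-transformed) cells; 40 hr cpd, 37 °C; CellTiter-Glo ATP luminescence. Norm: DMSO = 0, 100 uM tamoxifen = 100% inhibition. Hill-fit AC50.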

Experiment [4] is described as follows: Cell Viability - HepG2 (AID 433; calls by dose curve;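 also: potency is read from the fitted curve at half-maximal effect; potency for ATP loss meaning cytotoxicity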). The note with it: qHTS. In a few lines:
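Cytotoxicity read as ATP loss (CellTiter-Glo luminescence) after 40 hr compound exposure of HepG2, 1500 cells/well, 37 °C. AC50 by Hill equation; 0% set by DMSO, 100% inhibition by 100 uM tamoxifen.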

The nature of experiment [5]: Cell Viability - MRC5 (AID 434; calls by dose curve;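 also: potency is read from the fitted curve at half-maximal effect; potency reflects cytotoxicity seen as loss of intracellular ATP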). The note with it: MRC5 lung fibroblast viability, qHTS. In a few lines: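 MRC5 normal human lung fibroblasts, 1500 cells/well, exposed to compound for 40 hr at 37 C. Cellular ATP was read by CellTiter-Glo luminescence; data normalized to DMSO and 100 uM tamoxifen, with AC50 from Hill fits.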
Experiment [6] in a line: Cell Viability - SK-N-SH (AID 435; calls by dose curve; also: potency is read from the fitted curve at half-maximal effect). The note with it: SK-N-SH neuroblastoma cell viability qHTS. In a few lines: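 qHTS cytotoxicity: CellTiter-Glo ATP luminescence after 40 h compound exposure of human neuroblastoma SK-N-SH cells at 37 °C. AC50 derived by Hill-equation fitting, with DMSO as basal and 100 uM tamoxifen as full inhibition.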
Experiment [7] is described as follows: Cellular Toxicity (caspase-3) HepG2 (AID 654).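 Also: cells exposed to compound for 16 hours before reading; 0% = DMSO alone and 100% = caspase signal from 100 µM tamoxifen.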 The note with it: HepG2 caspase-3 activation, luminescence, 0% = DMSO only, 100% = tamoxifen; series mostly up to 92.2 µM. In a few lines:
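HepG2 cells (1500/well) in complete medium were treated with compounds for 16 hr at 37 °C. Caspase-3/7 activity was then read as luminescence from peptide-aminoluciferin cleavage. AC50 came from Hill fits, normalized to DMSO and 100 uM tamoxifen.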

Experiment [8] can be described thus: Cellular Toxicity (caspase-3) BJ (AID 658). The note with it: BJ fibroblasts, luminescence, normalized: DMSO 0%, staurosporine 100%; series mostly up to 91.7 µM. The method, boiled down:
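BJ human foreskin fibroblasts, 1000 cells/well, treated 16 hours at 37 °C in complete medium; caspase 3/7 activity by Caspase-Glo luminescence after 1 hr at room temperature. Normalized to DMSO and 10 uM staurosporine; AC50 from Hill fits.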

The nature of experiment [9]: Cellular Toxicity (caspase-3) MRC-5 (AID 659). The note with it: MRC-5 cells, luminescence, normalized: DMSO 0%, 10 µM staurosporine 100%; series mostly up to 91.7 µM. In a few lines:
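MRC-5 human normal lung fibroblasts, 1500 cells/well, treated 16 h at 37 °C in complete medium. Caspase 3/7 measured by Caspase-Glo luminescence after 1 h at room temperature. Normalized to DMSO and 10 uM staurosporine; AC50 from Hill fit.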

The nature of experiment [10]: Cellular Toxicity (caspase-3) Hek293 (AID 664).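 Also: cells exposed to compound for 16 h at 37 °C before readout.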 The note with it: HEK293 caspase-3 activation, DMSO = 0%, 100 µM tamoxifen = 100%; at 92.2 µM (top of the series). The method, boiled down: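 HEK293 cells were exposed to compounds in complete medium for 16 hr at 37 °C, then caspase-3/7 activity was read by Caspase-Glo 3/7 luminescence after 20 min at room temperature. Data normalized to DMSO and 100 uM tamoxifen; AC50 from Hill fits.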

Experiment [11] is described as follows: Cellular Toxicity (caspase-3) N2a (AID 665).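 Also: compound exposure lasted 16 h at 37 °C before readout.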 The note with it: N2a cells, luminescence, normalized: DMSO 0%, 10 µM staurosporine 100%; series mostly up to 92.2 µM. In a few lines:
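Mouse N2a neuroblastoma cells (1500/well) were treated with compounds for 16 h at 37 °C, then caspase-3/7 activity was read by Caspase-Glo luminescence after 1 h at room temperature. Data were normalized to DMSO and 10 uM staurosporine; AC50 from Hill fits.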

Experiment [12] is described as follows: Cellular Toxicity (caspase-3) NIH 3T3 (AID 666).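 Also: caspase signal read after 16 h compound exposure; 0% = DMSO basal and 100% = 100 µM tamoxifen stimulation.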 The note with it: NIH 3T3 caspase-3 activation, apoptosis/toxicity; series mostly up to 92.2 µM. The method, boiled down: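 Mouse NIH 3T3 fibroblasts (1000 cells/well) were treated with compound for 16 hr at 37°C in complete medium; caspase-3/7 activity was read by Caspase-Glo luminescence. Normalized to DMSO and 100 uM tamoxifen; AC50 from Hill fits.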

Experiment [13] can be described thus: MultiTox-Fluor Cytotoxicity Assay - LYMP1-001 - Dead Cells (AID 946). The note with it: LYMP1-001 lymphoblastoid cells, dead-cell protease fluorescence; series mostly up to 92.2 µM. The method, boiled down: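 Seed 2500 LYMP1-001 cells/well, incubate 5 hr at 37 C; add compound, 16 hr at 37 C; add MultiTox-Fluor reagent, 60 min RT; read dead-cell fluorescence Ex/Em=485/520. Normalize to DMSO and 15 uM tetraoctylammonium bromide.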

The nature of experiment [14]: MultiTox-Fluor Cytotoxicity Assay - LYMP1-002 - Live Cells (AID 955). Also: % is scaled to controls: 0 for no effect and ±100 for the full control effect. The note with it: LYMP1-002 lymphoblastoid live-cell protease fluorescence viability; series mostly up to 46.1 µM. The method, boiled down:
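Human lymphoblastoid LYMP1-002 cells, 2500/well in complete medium, rested 5 hr at 37 C, then exposed to compounds for 16 hr at 37 C. Live-cell protease cleavage of GF-AFC read by fluorescence (Ex/Em 405/510) after 60 min at room temperature; AC50 from Hill fits.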

Experiment [15] is described as follows: MultiTox-Fluor Cytotoxicity Assay - LYMP1-003 - Dead Cells (AID 961). Also: nearly all actives have a fitted effect of over 70% in size. Also: potency is read from the fitted curve at half-maximal effect. The note with it: LYMP1-003 lymphoblastoid cells, dead-cell protease fluorescence; series mostly up to 92.2 µM. In a few lines:
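LYMP1-003 lymphoblastoid, 2500 cells/well, 5 hr settle then 16 hr cpd at 37 C; MultiTox-Fluor reagent 60 min RT; Ex/Em 485/520 dead-cell signal; norm. DMSO = 0%, 15 uM tetraoctylammonium bromide = 100%; Hill AC50.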

Experiment [16] is described as follows: Cell Viability - LYMP2-008 (AID 980). Also: nearly all actives have a fitted effect of over 60% in size. Also: potency is read from the fitted curve at half-maximal effect. The note with it: LYMP2-008 lymphoblastoid cell viability, qHTS; series mostly up to 92.2 µM. The method, boiled down: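 Human lymphoblastoid cells (2500/well) were plated, held 5 hr at 37 C, then exposed to compounds for 24 hr at 37 C in complete medium. Intracellular ATP was read by CellTiter-Glo luminescence; AC50 from Hill-fitted concentration-response.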

Experiment [17] can be described thus: Cell Viability - LYMP1-002 - Assay at 24 hr (AID 993). Also: % is scaled to controls: 0 for no effect and ±100 for the full control effect. The note with it: LYMP1-002 lymphoblastoid cells viability; series mostly up to 92.2 µM. The method, boiled down:
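Human lymphoblastoid LYMP1-002 cells, 2500/well in complete medium, were treated with compounds for 24 h at 37 C; intracellular ATP was read by CellTiter-Glo luminescence. AC50 values came from Hill-equation fits of qHTS concentration-response data.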

Experiment [18] is described as follows: qHTS Assay for Identification of Small Molecule Inducers of Hypoxia Response (AID 2120; active = well fitted curve in the direction sought with a large enough effect in the signal ratio, with a control signal flat, not every such curve was filed as active; the % refers to the signal ratio; also: 0% is about no effect). The note with it: hypoxia response reporter cells, beta-lactamase ratio readout; series mostly up to 104 µM. The method, boiled down: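 HRE-beta-lactamase reporter in CellSensor HRE-bla ME-180 cells, 2500 cells/well in Opti-MEM with 0.5% dialyzed FBS; compounds tested as titration series, 17 h at 37 degrees C. CCF4 substrate 2.5 h at room temperature; AC50 from 460/530 nm ratio.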

Experiment [19] concerns the target Peroxisome proliferator-activated receptor alpha (Homo sapiens) (UniProt Q07869). The experiment is described as follows: qHTS assay for small molecule agonists of the peroxisome proliferator-activated receptor alpha (PPARalpha) signaling pathway (AID 651778). Also: % of control where 0% means no effect. The note with it: PathHunter PPARalpha complementation, chemiluminescence, 6 h; active compounds read high. The method, boiled down: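 Enzyme-fragment complementation assay in which ligand-bound PPARalpha translocates and forms an active enzyme that generates chemiluminescence. Cells were plated overnight, exposed to compound for 6 hr at 37 C, and then given detection reagent for 60 min at room temperature.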

Experiment [20] in a line: qHTS assay for cell viability of the p53RE-bla HCT-116 cell line (AID 743292). Also: % is scaled to controls: 0 for no effect and ±100 for the full control effect; nearly all actives have a fitted effect of over 55% in size. The note with it: p53RE-bla HCT-116 viability, ATP luminescence, 16 h; series mostly up to 95 µM. In a few lines:
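CellSensor p53RE-bla HCT-116 cells, 4,000/well, preincubated 5 h at 37 C, then exposed to compounds in DMSO for 16 h at 37 C. Viability read as CellTiter-Glo luminescence (intracellular ATP) after 30 min at room temperature.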

Each structure is given as a SMILES string. Where “and” joins values, the source holds several entries; their conditions need not be identical. Equal entries are not always repeated. A number with no mark means an inactive call. Records with an inconclusive call do not appear. Calls of active or inactive are those of the source. Unless noted, calls follow the shape of the dose curve; as a rule, active = well fitted curve in the direction sought with a large enough effect; inconclusive = small, poorly fitted or top-dose-only effect, or another doubt; inactive = no such curve, though single readings can be large; an effect the other way counts as inactive or inconclusive.

Peroxisome proliferator-activated receptor alpha (Homo sapiens), sequence (Q07869 whole entry, looked up, the tested form may be a part): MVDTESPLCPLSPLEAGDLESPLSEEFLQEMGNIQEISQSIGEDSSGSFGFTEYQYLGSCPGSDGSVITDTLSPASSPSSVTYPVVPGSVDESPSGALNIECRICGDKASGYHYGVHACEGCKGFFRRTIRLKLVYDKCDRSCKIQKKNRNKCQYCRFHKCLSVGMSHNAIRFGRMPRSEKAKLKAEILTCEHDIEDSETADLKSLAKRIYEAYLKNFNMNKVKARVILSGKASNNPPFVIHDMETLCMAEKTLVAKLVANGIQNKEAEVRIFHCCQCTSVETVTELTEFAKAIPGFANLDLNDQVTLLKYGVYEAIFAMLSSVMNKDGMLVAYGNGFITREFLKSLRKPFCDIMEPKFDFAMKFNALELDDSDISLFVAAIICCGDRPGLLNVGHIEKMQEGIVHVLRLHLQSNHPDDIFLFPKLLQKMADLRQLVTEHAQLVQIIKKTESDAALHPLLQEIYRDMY

As to `CCOP(=S)(OCC)SCCSCC`, the Potency in [1], in [2], in experiment [3], in experiment [4], in experiment [5] and in [6] was more than 92 µM in each case. In addition, the compound was classed as inactive in experiment [7], in experiment [8], in experiment [9], in [11], in [13] and in experiment [14]. Further, the caspase-3 activation in experiment [10] was 0.951%. Also, the Potency entry in [12], in experiment [15], in [16], in experiment [17], in experiment [18] and in experiment [20] was “inactive” throughout. Besides, the max response in experiment [19] is -1.85% and -0.372%.

`c1ccc(OCC2CO2)cc1` (stereo not given): the Potency in experiment [1], in experiment [2], in [3], in [4], in [5] and in experiment [6] was more than 92 µM each time. The compound was classed as inactive in experiment [7], in [8], in experiment [9], in experiment [11], in experiment [13] and in [14]. In addition, the caspase-3 activation in [10] was 0.633%. The Potency entry in experiment [12], in experiment [15], in experiment [16], in [17], in experiment [18] and in [20] was “inactive” throughout. In experiment [19], the max response was -5.02%.

Regarding `Cc1ccc(N)c(N)c1`, the Potency is more than 92 µM in [1]; 9.63 µM (active) in experiment [2]; more than 92 µM in experiment [3]; more than 92 µM in experiment [4]; more than 92 µM in experiment [5]; more than 92 µM in experiment [6]. The Potency in experiment [15] is 15.8 µM (active); in [16] it was 39.8 µM (active). Besides, the compound was called inactive in experiment [7], in [8], in experiment [9], in experiment [11], in experiment [13] and in experiment [14]. In addition, the caspase-3 activation in experiment [10] is 8.54%. The Potency entry in experiment [12], in experiment [17], in experiment [18] and in experiment [20] was “inactive” each time. Moreover, the max response in experiment [19] was -2.85%.

For the compound `O=[N+]([O-])c1cccc(O)c1`, the Potency in experiment [1], in [2], in [3], in [4], in experiment [5] and in [6] was more than 92 µM in each case. The call in [7], in experiment [8], in experiment [9], in [11], in experiment [13] and in experiment [14] was inactive. In [10], the caspase-3 activation is 0.974%. For the same compound, the Potency entry in experiment [12], in experiment [15], in [16], in [17], in [18] and in experiment [20] was “inactive” in each case. Moreover, the max response in experiment [19] is -4.41%.

The values are drawn from PubChem BioAssay (NCATS).
